LASV entry inh: blocks Lassa virus binding to or entry into cells | 300,000 tested, 1.2% active | AID 540256 | Lassa virus pseudotype entry inhibition, cell reporter | Potency, µM (doses to about 37.9 µM), without a hit: at the highest dose activity change, negative = inhibition, actives largely listed as inhibitors; calls by dose curve; tested in HEK293 cells; further: nearly all actives have a fitted effect of over 50% in size
FMDV inh: foot and mouth disease virus antiviral activity; Potency, µM (top dose mostly 57.9 µM), for the others: at the top dose activity change, negative = inhibition, actives largely listed as inhibitors; 410,000 tested, 1.2% active; FMDV antiviral cell-based qHTS; AID 1159524; calls by dose curve; tested in HEK293T cells; further: read-out not given here; nearly all actives have a fitted effect of over 45% in size
Sm TGR block: blocks Schistosoma mansoni thioredoxin glutathione reductase; 360,000 tested, 3% active; purified TGR, DTNB reduction, TNB absorbance 405 nm; AID 485364; Potency, µM (top dose mostly 114 µM), for the others: at the top dose activity change, negative = inhibition, usual class: inhibitors; Q962Y6; further: nearly all actives have a fitted effect of over 60% in size
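Kinetic colorimetric format: TGR-catalysed, NADPH-driven DTNB reduction monitored via TNB absorbance. Enzyme dispensed at 20 nM; compound exposure 15 min at room temperature before reaction start.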
RE007 growth inh: less growth of the S. pombe RE007 Vpr strain; S. pombe RE007 Vpr strain, BacTiter-Glo ATP luminescence, 24 h; Potency, µM (titrated, usually from 92.2 µM), for the others: top-dose activity change, negative = less growth, hits mostly inhibitors; 360,000 tested, 0.21% active; active means well fitted falling curve with a large enough effect; inconclusive means small, poorly fitted or top-dose-only effect; inactive means no such curve, though single readings can be large or run the other way; further: nearly all actives have a fitted effect of over 50% in size
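Fission yeast RE007 carrying one integrated HIV-1 vpr copy, seeded at OD 0.01 in PMG+AL medium with 23 nL pinned compound. Grown 24 h at 30 degrees; viability read by BacTiter-Glo luminescence after 5 min.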
HCV inhibitor: blocks hepatitis C virus. Huh7.5.1 HCVcc-Cre infection, luciferase reporter, 44 h. Potency, µM (series often up to 41.8 µM), for inactives: at the highest dose activity change, negative = inhibition, hits mostly inhibitors. 340,000 tested, 3.4% active
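Reporter virus HCVcc-Cre (~0.5 moi) infects cells exposed to compound; seeding density 1,000 cells/well with 4 h settling beforehand. Luminescence, 15 sec read, taken 44 h post-infection following a 15 min RT substrate incubation.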
Marburg entry inh: blocks Marburg virus binding to or entry into cells. Marburg virus pseudotyped entry inhibition, cell reporter. Potency, µM (series often up to 37.8 µM), for inactives: at the top dose activity change, negative = inhibition, usual class: inhibitors. AID 540276. 300,000 tested, 1.8% active; calls by dose curve; tested in HEK293 cells
Starred values were filed as active, the others as inactive; ? = inconclusive; · = no result given; [ ] = remark or other dose. Most compounds without a hit are left out; they make up all but 7.2% or so of the library. Unless noted, the call rests on the fitted dose curve; in most records, active means well fitted curve in the direction sought with a large enough effect; inconclusive means small, poorly fitted or top-dose-only effect, or another doubt; inactive means no such curve, though single readings can be large; an effect the other way counts as inactive or inconclusive. On the % scale 0 is the no-effect control and ±100 the full control effect; potency means the concentration at half of the fitted maximal effect.

SMILES	LASV entry inh	FMDV inh	Sm TGR block	RE007 growth inh	HCV inhibitor	Marburg entry inh
O=C(CSc1nc2ccccc2[nH]1)NC1CCCc2ccccc21 (configuration not stated)	4.9%	-26.7%	3.6%	18.2%	?	5.1%
OC[C@H]1OC([S-])[C@H](O)[C@@H](O)[C@@H]1O.[Au+] (some centres not stated)	·	-0.5%	·	·	·	·
O=C(O)c1nc2cc(Cl)c(Cl)cc2[nH]c1=O	·	-0.3%	·	·	·	·
COc1ccc(OCC(=O)NNc2c3ccccc3nc3ccccc23)cc1	?	22.4µM*	-8.4%	-0.2%	6.31µM*	?
Cc1ccccc1C(=O)c1cccn1CC(=O)NCCCN1CCCCC1	-9.3%[46.1 µM]	-6.3%	-7.3%	4.7%	23.7%	-29.5%[46.1 µM]
COc1cc(-c2noc(-c3ccc(NC4CCCCC4)c([N+](=O)[O-])c3)n2)cc(OC)c1OC	11.4%[46.1 µM]	2.2%	-18.2%	·	·	-11.6%[46.1 µM]
COc1ccc(OC)c(C(c2nnnn2C2CCCC2)N2CCN(c3ccccc3F)CC2)c1 (configuration not stated)	?	11.4%	-11.8%	0.2%	?	10µM*
CCN(CC(=O)Nc1ccc(OC)cc1)CC(=O)Nc1sc2c(c1C(=O)OC)CCCC2	·	-6.9%	13.4%	-23.3%	7.94µM*	·
CCOc1ccccc1N(C)C(=O)c1cc2c(=O)n(CC)c3ccccc3c2s1	·	0.0%	15.1%	21.3%	2µM*	·
O=C(Cn1nc(Cl)nc1Cl)c1cc2ccccc2oc1=O	12.0%	-17.6%	14.1µM*	-27.5%	9.2%	-10.3%
Cn1c(-c2ccncc2)nc2ccccc21	·	-8.9%	-31.6%	-1.7%	5.7%	·
Cc1ccc(Cl)cc1-n1ncc2c(Nc3cccc(C)c3C)ncnc21	?	?	10.5%	·	·	·
O=C(NCCn1cc(SCc2ccccc2)c2ccccc21)c1ccccc1F	?	?	-9.5%	-2.2%	11.2µM*	?
COC(=O)c1ccc(NC(=O)C2CCN(C(=O)c3ccc(F)cc3)CC2)cc1	9.2%[46.1 µM]	0.0%	-1.9%	·	·	4.3%[46.1 µM]
COc1ccc(-c2cn3c(n2)sc2cc(C(=O)NCCC4=CCCCC4)ccc23)cc1	-13.8%[46.1 µM]	0.0%	1.1%	·	·	·
Cc1nccn1CC(O)COc1ccc(Cl)cc1Cl (configuration not stated)	17.5%[46.1 µM]	0.447µM*	1.8%	-1.6%	?	-6.4%[46.1 µM]
Cc1cc2c(cc3c(SCc4ccc(Cl)cc4)nncn32)o1	-5.6%[46.1 µM]	-10.3%	-17.4%	·	·	·
CCc1cc2c(=O)c(-c3ccc4c(c3)OCCO4)coc2cc1OS(C)(=O)=O	?	-0.8%	-0.1%	14.3%	11.2µM*	5.62µM*
Cc1ccc(CNC(=O)c2c(O)nc3ccccn3c2=O)cc1	·	-9.3%	27.7%	·	·	?
CC(=O)C1=C(c2ccccc2)NC(=O)NC1c1ccccc1 (configuration not stated)	·	-12.8%	-16.8%	-0.4%	14.2%	·
O=[N+]([O-])c1ccc(N2CCCC(C(F)(F)F)C2)c2ccncc12 (configuration not stated)	?	?	-24.6%	-28.8%	10µM*	?
COc1ccc(CNC(=O)Cn2nc3c(cc2=O)CCCC3)cc1	-0.4%[46.1 µM]	-17.7%	-2.8%	·	·	·
O=C(Nc1sc2c(c1C(=O)O)CCC2)c1cccs1	?	-4.8%	-18.6%	?	-22.3%	?
O=C(NCCc1ccccc1)c1ccc(NC(=O)C2CCCCC2)cc1	·	-3.1%	·	-12.5%	4.5%	·
COc1ccccc1-c1ccnc(-n2ncc(C(=O)NC3CCCN(Cc4ccccc4)C3)c2C)n1 (configuration not stated)	·	1.4%	·	·	·	·
SMILES	LASV entry inh	FMDV inh	Sm TGR block	RE007 growth inh	HCV inhibitor	Marburg entry inh
Cn1cc(Br)c(C(=O)NNC(=O)c2cccc(Br)c2)n1	3.9%	14.8%	35.5µM*	-3.7%	-4.7%	16.2%
CCCCN(CC)CCCNC(=O)c1ccc2c(c1)NC(=O)CN2C	0.8%[46.1 µM]	-7.2%	22.4µM*	·	·	·
COc1cc2c(c3oc(-c4ccccc4)cc(=O)c13)C=CC(C)(C)O2	·	?	-9.8%	-6.9%	1µM*	·
NC(=O)c1cc([N+](=O)[O-])ccc1NCCc1ccccc1	·	25.0%	1.5%	3.8%	11.2µM*	·
CC1(C)CC(=O)C=C(OC(=O)c2ccc(Cl)cc2)C1	1.2%	-3.0%	14.1µM*	-3.9%	11.9%	12.2%
CCOc1ccc(N=Nc2cc(C(C)C)ccc2O)cc1	-10.4%	2.5%	2.9%	1.3%	-14.2%	16.5%
CCCOc1ccc(-c2nnc(-c3ccco3)o2)cc1	8.2µM*	?	11.6%	?	7.4%	?
COc1ccc(NC(=O)N2CCCC3(CCN(S(C)(=O)=O)CC3)C2)cc1	·	7.1%	·	·	·	·
COc1ccc(C(=O)N2CCN(c3ccc([N+](=O)[O-])c(NCCc4ccc(OC)c(OC)c4)c3)CC2)cc1	4.47µM*	8.91µM*	1.2%	4.5%	1µM*	?
COc1cc2c(cc1OC)C1O[C@](CCCCN3C(=O)c4ccccc4C3=O)(C2)OC2=C1C(=O)CC(C)(C)C2	·	·	4.47µM*	·	·	-8.8%[14.2 µM]
COc1ccc(-c2ccc3c(N)c(C(=O)NCc4ccc(Cl)cc4)sc3n2)cc1	-2.3%[46.1 µM]	9.1%	1.5%	·	·	0.0%[46.1 µM]
Cc1ccc(-n2nnnc2SCC(=O)N2CC(=O)Nc3ccccc32)cc1	-9.9%	?	44.7µM*	-11.3%	-8.7%	11.6%
Cc1cc(C)n(C(=O)CNC(=O)c2cccc(Br)c2)n1	-3.1%[46.1 µM]	8.4%	-3.1%	-3.1%	11.2%	12.0%[46.1 µM]
O=C(ONC1=NCCCCC1)c1ccc(Cl)cc1	?	?	-1.9%	?	2.51µM*	?
COc1ccccc1C1CCN(C(=O)c2ccccc2)CC1	·	-22.9%	-17.9%	-6.3%	-7.9%	·
